The assay deals with Glucose transporter (Leishmania mexicana) (UniProt O61059). As to the kind of experiment: ST_JUDE_LEISH: Cytotoxicity at 2uM final concentration against transgenic Leishmania Mexicana promastigotes LmGT2 that are glucose transport deficient and complemented with the L. Mexicana glucose transporter 2. Activity is measured by DNA content using SYBR green in vitro. The class given is functional.
The term inhibition denotes the relative decrease from the control value, in per cent. Consider `Cc1ccc(-c2ccc3c(c2)C=C(C(=O)NC2CCN(CCNC(=O)c4cccc(C(F)(F)F)c4)CC2)CCC3)cc1`, for which the inhibition was determined as 7.77%.
With `COc1ccc2ncc(F)c([C@@H](O)CN3CCC(NCc4cc5c(cn4)OCS5)CC3)c2c1`, the inhibition turned out to be 4.52%.
On to `CC(CN(C)C)C(=O)Nc1ccc(-c2cccc(-c3nc4cc(C(F)(F)F)ccc4[nH]3)c2)cc1` (centres undefined), for which the inhibition is -2.14%.
With `CCCc1cc(OC)c(CC2c3cc(O)c(Cl)cc3C(c3ccccc3)CN2C)cc1OC` (centres undefined), the inhibition is 3.98%.
Regarding `COc1cc(Cc2c(C)nc3nc(N)nc(N)c3c2C)c(Br)c(OC)c1OC`, the inhibition was found to be 4.73%.
Regarding `NC(=O)c1ccsc1NC(=O)CNC(c1ccccc1)c1ccccc1`, the inhibition was 1.15%.
Turning to `COc1cc2nc(NCc3ccc(S(N)(=O)=O)cc3)nc(Nc3ccc(Oc4ccccc4)cc3)c2cc1OC`, the inhibition is 3.67%.
Regarding `Fc1ccc2[nH]c(-c3cccc(-c4cccc(CNCc5cnn(-c6ccccc6)n5)c4)c3)nc2c1`, the inhibition was 7.46%.
`N=C(Cc1ccc(Cl)cc1)NCCN1CCCCCC1`: the inhibition was 6.19%.
For `Cc1cccc2nc(-c3ccc(-c4cccc(C(=O)N5CCCCC5C(C)O)c4)s3)[nH]c12` (centres undefined), the inhibition was determined as 3.46%.
Regarding `COc1cccc(-c2ccc3c(-c4ccc(F)cc4)cnc(N)c3c2)c1`, the inhibition turned out to be 2.91%.
For `CN1CCCc2ccc(NC(=O)Nc3ccc(Cl)c(Cl)c3)cc2C1`, the inhibition was -1.33%.
Consider `CCCc1cc(Cc2cnc(N)nc2N)ccc1OCCCCCC(=O)OCC`, for which the inhibition was -2.01%.
Consider `Cc1cccc2nc(-c3ccc(-c4cccc(CN5CCCCC5)c4)s3)[nH]c12`, for which the inhibition worked out at 1.81%.
For `COc1ccc2nccc(N3CCC(NCCNS(=O)(=O)c4ccc5c(c4)NC(=O)CS5)C3)c2n1` (centres undefined), the inhibition is -2.22%.
With `CN(C)CCN(C)Cc1nc(-c2ccc3c(Nc4ccc(Oc5ccccc5)cc4)ccnc3c2)cs1` the figure was 2.65%.
On to `CCN1C(c2ccc(Cl)cc2)C(CNCc2ccccc2O)CC1(C)CO` (centres undefined), for which the inhibition came to 4.57%.
With `COc1ccc(NC(=O)[C@H](Cc2ccccc2)Nc2cc(C)nc(NCCc3ccccc3OC)n2)cc1` the figure was -0.97%; with `COc1cc(-n2cnc3cc(-c4ccc([N+](=O)[O-])cc4)sc3c2=O)ccc1OCCN1CCCC1`, 16%.
For `CC(=O)c1ccc2nc[nH]c(=O)c2c1`, the inhibition is 91.6%.
With `CN(C)CCCN(C)C(=O)c1cc2cc(-c3ccccc3)ccc2n1S(=O)(=O)c1ccccc1`, the inhibition was -0.41%.
Turning to `COc1c(C2CCN(CCCCNC(=O)c3ccc(C)c(-c4ccc(C(F)(F)F)cc4)c3)CC2)ccc2c1CCCC2`, the inhibition was -0.09%.
For `O=c1[nH]c2ccc(Nc3nccc(NCCc4ccccc4)n3)cc2[nH]1`, the inhibition turned out to be 5.12%.
Take `CCN(C)C(=O)n1ncc2c3c(N)nc(N)nc3ccc21`: the inhibition is 2.18%.
